Compounds without any hit were thinned out: in the full panel of roughly 83,000, 20% have a hit.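 Interpretation: 100, growth as untreated; towards 0, rising growth inhibition; 0, no net growth; 0 to -100, cell death. Compounds scoring below 10 were considered active.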 A number with no mark means an inactive call. Activity calls are given as the source filed them.

This experiment concerns SNB-75 CNS. Kind of experiment: NCI-60 one-dose screen, 48 h (100 = growth as untreated, 0 = no growth, -100 = all killed). The conditions noted are these: 10 µM. The method, then:
Growth inhibition of the SNB-75 human tumor cell line is measured as a screen for anti-cancer activity. Cells are grown in 96 well plates and exposed to the test compound for 48 hours. Compounds are tested at a single concentration, which is 10^-5 M for most compounds. The reported endpoint is percent growth (GI% or GIPRCNT), where numbers from 0 - 100% represent growth inhibition, and numbers from -100% - 0 represent cell death. For example, a value of 40 represents 60% growth inhibition. A value of 0 means no net growth occurred over the course of the experiment. A value of -40 indicates 40% of cells at the beginning of the experiment died by the end of the experiment. A value of -100 means all cells are dead at the end of the experiment.
NCI-60 Human Tumor Cell Lines Screen was performed using the standard one-dose NCI protocol, which is described in more detail at https://dtp.cancer.gov/discovery_development/nci-60/default.htm.
Compounds with GIPRCNT values below 10 were considered active. Activity score was based on GIPRCNT using the following formula: […]
Score is 0 for GIPRCNT values of 100 or above, 50 for GIPRCNT values of 0, and 100 for GIPRCNT values of -100.
As for `CCN(CC)CCCC(Nc1c2ccc(Cl)cc2nc2ccc(OC)cc12)c1ccc(F)cc1` (stereo not given), the growth is 93.3%. As to `CN1C(C(=O)Nc2ccccn2)=C(O)c2sc(Cl)cc2S1(=O)=O`, the growth is 89.5%. On to `CC1=CC2C(C(O)CC3(C)C2CC(C)C32OCOC23COCO3)C2(C)C/C(=C/O)C(=O)C=C12` (stereo not given), for which the growth is 100%. To `CS(=O)(=O)c1nccc(-c2c(-c3cccc(OCc4ccccc4)c3)nc3sccn23)n1` belongs 97.5%; to `Cc1ccc(NCCN(C)CC(C)O)c2c(=O)c3ccc(Cl)cc3sc12` (stereo not given), 76.3%; to `O=C1/C(=C/c2cccc(F)c2)Cc2ccccc21`, 89.4%. `O=C(O)c1ccc(-n2cc(CNc3ccc(Cl)cc3)c(-c3ccccc3)n2)cc1`: the growth is 78.4%. To `S=C(SSC(=S)N(c1ccccc1)c1ccccc1)N(c1ccccc1)c1ccccc1` belongs 100%; to `Cc1cc(NC(=O)c2ccc(C)c(Nc3nccc(-c4cccnc4)n3)c2)cc(-n2cnc(C)c2)c1`, -14% (active); to `COc1ccc(-c2cc(-c3ccc(Cl)cc3)nc(SCCCCCCC(=O)NO)n2)cc1OC`, 34%.

`CCOC(=O)C1C(C(=O)OCC)C2C(=O)C3C(C(=O)OCC)C(C(=O)OCC)C3C(=O)C12` (stereo not given): the growth is 99.9%. To `CNS(=O)(=O)Oc1ccc(-c2ccc3occc3c2)cc1` belongs 106%; to `COc1cc(CNC(=O)C2CSC3(C)c4ccccc4C(=O)N23)cc(OC)c1OC` (stereo not given), 97.5%; to `IC(I)I`, 90.8%.

Take `O=C(N/N=C/c1cc([N+](=O)[O-])ccc1O)c1cccc2ccccc12`: the growth is 55%. To `CC(C)(O)CCl` belongs 110%; to `Cc1ccc(-n2nnnc2N)c(C)c1`, 101%; to `Cn1cnc([N+](=O)[O-])c1/C=C1\Oc2ccc(Br)cc2C1=O`, 88.1%. Under `COC(=O)C1OC1c1cc([N+](=O)[O-])ccc1OC` (stereo not given) stands 90.6%; under `COc1ccc(-c2n[nH]nc2-c2cc(OC)c(OC)c(OC)c2)cc1`, 50.1%; under `N#Cc1c(N)nc(-c2cc(F)cc(C(F)(F)F)c2)nc1-c1ccccc1F`, 13.6%. To `CCc1cc(Cl)c(OC)c(C(=O)NCC2CCCN2CC)c1O` (stereo not given) belongs 67.1%. On to `CC(=O)Nc1ccc(CC[C@H]2CCC/C=C/[C@@H]3C[C@H](O)C[C@H]3[C@H](O)/C=C/C(=O)O2)cc1`, for which the growth is 30.3%. Under `COc1ccc(CCN2CCC(Nc3nc4ccccc4n3Cc3ccc(F)cc3)CC2)cc1` stands -29.9% (active); under `O=C(Nc1ccc2c(O)cc(S(=O)(=O)O)cc2c1)c1ccc([N+](=O)[O-])cc1`, 99.6%. Turning to `COc1cc2nc(SCC(=O)Nc3cc(OC)c(OC)c(OC)c3)n(Cc3ccccc3)c(=O)c2cc1OC`, the growth is -1.98% (active). Under `COc1cc(/C=C/c2cc(/C=C/c3ccc(O)c(OC)c3)n(C(=O)Nc3ccc(C)cc3)n2)ccc1O` stands 9.53% (active); under `Cc1ccc(NC(=O)N2CCCCC2)cc1[N+](=O)[O-]`, 90.5%; under `CC(C)(C)OC(=O)N1CCc2c(sc3ncnc(N/N=C/c4ccc(Br)cc4)c23)C1`, 61.8%. Under `Cc1cc(Cl)ccc1Nc1nc(C(F)(F)F)ccc1C(=O)N/N=C/c1c(Cl)cccc1Cl` stands -16.4% (active).

On to `COc1ccc(-c2cc(-c3cc(OC)ccc3OC)nc(N)c2C#N)cc1`, for which the growth is 16.3%. To `O=C(N/N=C/c1ccc(Cl)cc1)c1ccccc1Nc1cccc(C(F)(F)F)c1` belongs 78.7%. To `COc1ccc(-c2n[nH]nc2-c2cc(OC)c3c(c2OC)OCO3)cc1` belongs 4.8% (active); to `CCOC(=O)N/N=C/c1ccc(OC)c(OC)c1`, 106%; to `CCN(CC)CCCOc1cccc2c1C(=O)c1cccc(OCCCN(CC)CC)c1C2=O`, 52.6%. To `CS(=O)(=O)c1nccc(-c2c(-c3cccc(OCCc4ccccc4)c3)nc3sccn23)n1` belongs 98.4%.

Consider `NC(=O)c1cccc(-n2ccc3cc(NC(=O)Nc4ccc(Cl)c(C(F)(F)F)c4)ccc32)n1`, for which the growth was 47.5%. Under `COc1ccc(NC(=O)C2CC3C=CC2C3)c([N+](=O)[O-])c1` (stereo not given) stands 91.2%; under `CC(C)(C)c1ccc(S(=O)(=O)N[C@H]2CC[C@H]3[C@@H]4CCc5cc(O)c([N+](=O)[O-])cc5[C@H]4CC[C@]23C)cc1`, 5.54% (active).

As to `Cc1ccc2nc(Cl)c(-c3nc4ccccc4o3)cc2c1`, the growth was 90.2%.

Values taken from PubChem BioAssay (NCI).
